Assay results: the supplement of paper PMC12494721
Where a name gives a salt, the structure may show the parent alone.

Columns and labels:
Conditions in all cases: 20 µM; incubation time: 27 h, anaerobic, 37 °C;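 for the amine columns active = adjusted P below 0.05 in both replicates with a change the same way and a mean fold change under 0.8 or over 1.25; inactive = the rest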
[1] = test system: Clostridium sporogenes DSM 1664; experiment: growth (OD595) fold change vs plate DMSO controls (fold change (ratio)); higher = more growth
Method in brief: (§1)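 Growth is expressed as the fold change relative to the median of the DMSO control wells on each plate. Cultures in mGAM were grown anaerobically in 96-well plates for 27 h at 37 °C, shaken, and read at 595 nm. Readings were blank-subtracted, corrected for compound background with 20 µM compound solutions in water, and converted to OD with a calibration factor of 5. Fold changes above 1.5 were set to NA, and each value is the mean of 2 biological replicates.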

Escherichia coli IAI1 [2] = experiment: as above
Method in brief: as §1

[3] = test system: Klebsiella aerogenes DSM 30053; experiment: as above
Method in brief: as §1

[4] = test system: Ruminococcus gnavus DSM 108212; experiment: as above
Method in brief: as §1

[5] = test system: Klebsiella aerogenes DSM 30053; experiment: fold change of Histamine concentration vs plate DMSO controls (fold change (ratio)); higher = more amine produced, active = hit call of the paper (significant change in both replicates, either direction)
Method in brief: (§2)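 Amines were quantified by LC–triple-quadrupole MS in dynamic MRM mode against external calibration curves, with drift correction within each batch. The samples were whole anaerobic mGAM cultures of four gut bacterial strains, grown for 27 h at 37 °C in 80 µL wells and extracted with cold acetonitrile/methanol with 0.1% formic acid, then centrifuged. Values are reported as fold change over DMSO controls on the same plate. The mean of 2 biological replicates is given.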

[6] = test system: Clostridium sporogenes DSM 1664; experiment: fold change of Tryptamine concentration vs plate DMSO controls (fold change (ratio)); higher = more amine produced, active = hit call of the paper (significant change in both replicates, either direction)
Method in brief: as §2

[7] = test system: Ruminococcus gnavus DSM 108212; experiment: as above
Method in brief: as §2

Escherichia coli IAI1 [8] = experiment: fold change of Putrescine concentration vs plate DMSO controls (fold change (ratio)); higher = more amine produced, active = hit call of the paper (significant change in both replicates, either direction)
Method in brief: as §2

[9] = test system: Klebsiella aerogenes DSM 30053; experiment: as above
Method in brief: as §2

Escherichia coli IAI1 [10] = experiment: fold change of Cadaverine concentration vs plate DMSO controls (fold change (ratio)); higher = more amine produced, active = hit call of the paper (significant change in both replicates, either direction)
Method in brief: as §2

[11] = test system: Klebsiella aerogenes DSM 30053; experiment: as above
Method in brief: as §2

[12] = test system: Ruminococcus gnavus DSM 108212; experiment: fold change of 2-Phenylethylamine concentration vs plate DMSO controls (fold change (ratio)); higher = more amine produced, active = hit call of the paper (significant change in both replicates, either direction)
Method in brief: as §2

Row | Structure (SMILES) | growth [1] | growth (Escherichia coli IAI1 [2]) | growth [3] | growth [4] | fold change of Histamine concentration [5] | fold change of Tryptamine concentration [6] | fold change of Tryptamine concentration [7] | fold change of Putrescine concentration (Escherichia coli IAI1 [8]) | fold change of Putrescine concentration [9] | fold change of Cadaverine concentration (Escherichia coli IAI1 [10]) | fold change of Cadaverine concentration [11] | fold change of 2-Phenylethylamine concentration [12]
1 | CC(C)OC(=O)Nc1cccc(Cl)c1 | 1.05 | 1.04 | 1.05 | 0.957 | 0.972 (inactive) | 0.989 (inactive) | 1.02 (inactive) | 0.987 (inactive) | 0.984 (inactive) | 0.927 (inactive) | 1.01 (inactive) | 1.06 (inactive)
2 | O=NN(CCO)CCO [DMNA (N-nitrosodiethanolamine)] | 0.95 | 1.15 | 1 | 1.09 | 0.975 (inactive) | 0.994 (inactive) | 1.05 (inactive) | 1.03 (inactive) | 0.957 (inactive) | 0.978 (inactive) | 1.03 (inactive) | 1.08 (inactive)
3 | Fc1ccc(C(OCCN2CCN(CCCc3ccccc3)CC2)c2ccc(F)cc2)cc1 | 1.09 | 1 | 1 | 0.845 | 0.974 (inactive) | 0.97 (inactive) | 0.638 (active) | 1.01 (inactive) | 0.993 (inactive) | 0.998 (inactive) | 1 (inactive) | 0.771 (active)
4 | CC(Cc1ccc(O)cc1)NCC(O)c1cc(O)cc(O)c1 (stereo unspecified) [Fenoterol hydrobromide] | 1 | 1 | 1.01 | 1.21 | 1.06 (inactive) | 0.982 (inactive) | 1.04 (inactive) | 1.02 (inactive) | 1.04 (inactive) | 0.983 (inactive) | 0.991 (inactive) | 1.04 (inactive)
5 | CC(C)(C)c1ccc(CSc2cnn(C(C)(C)C)c(=O)c2Cl)cc1 | 0.838 | 0.995 | 1.01 | 1.13 | 1 (inactive) | 1.02 (inactive) | 0.997 (inactive) | 0.97 (inactive) | 1.01 (inactive) | 1.04 (inactive) | 1 (inactive) | 0.948 (inactive)
6 | CN(C)C(=O)Oc1cc(OC(=O)N(C)C)cc(C(O)CNC(C)(C)C)c1 (stereo unspecified) [Bambuterol hydrochloride] | 1.09 | 1.03 | 1 | 1.18 | 1.03 (inactive) | 1.03 (inactive) | 1.02 (inactive) | 0.988 (inactive) | 1.03 (inactive) | 1 (inactive) | 0.995 (inactive) | 1.02 (inactive)
7 | CC(=O)O[C@H]1C[C@@H]2CC[C@@H]3[C@H](CC[C@@]4(C)[C@H]3C[C@H]([N+]3(C)CCCCC3)[C@@H]4OC(C)=O)[C@@]2(C)C[C@@H]1[N+]1(C)CCCCC1 [Pancuronium bromide] | 0.918 | 1.08 | 1.1 | 1.08 | 0.905 (inactive) | 1.04 (inactive) | 1.07 (inactive) | 1.07 (inactive) | 0.983 (inactive) | 0.957 (inactive) | 1.03 (inactive) | 1.08 (inactive)
8 | N#C/N=C1\SCCN1Cc1ccc(Cl)nc1 | 1.01 | 0.969 | 0.996 | 1 | 0.995 (inactive) | 1 (inactive) | 1 (inactive) | 1.04 (inactive) | 0.994 (inactive) | 0.991 (inactive) | 1 (inactive) | 1.03 (inactive)
9 | O=C(NC(=O)c1c(F)cccc1F)Nc1ccc(OC(F)(F)C(F)OC(F)(F)F)c(Cl)c1 (stereo unspecified) | 0.972 | 1.03 | 1.01 | 0.995 | 0.951 (inactive) | 0.981 (inactive) | 1.01 (inactive) | 1.01 (inactive) | 0.928 (inactive) | 0.872 (inactive) | 1.01 (inactive) | 0.957 (inactive)
10 | CCc1cccc(C)c1N(C(=O)CCl)[C@@H](C)COC | 1.01 | 1.01 | 0.995 | 0.912 | 1.01 (inactive) | 1.07 (inactive) | 1.01 (inactive) | 1.02 (inactive) | 0.999 (inactive) | 0.998 (inactive) | 0.997 (inactive) | 1.04 (inactive)
11 | O=C(NC(=O)c1c(F)cccc1F)Nc1ccc(Cl)cc1 | 1.04 | 0.979 | 1.02 | 0.975 | 1.01 (inactive) | 0.919 (inactive) | 0.999 (inactive) | 0.982 (inactive) | 1.05 (inactive) | 1.01 (inactive) | 1.03 (inactive) | 0.98 (inactive)
12 | Cc1nc(N(C)C)nc(OC(=O)N(C)C)c1C | 1.02 | 1 | 0.963 | 1.06 | 1.01 (inactive) | 1.12 (inactive) | 0.985 (inactive) | 0.905 (inactive) | 1 (inactive) | 1.02 (inactive) | 1 (inactive) | 0.945 (inactive)
13 | O=C(Nc1ccc(F)cc1F)c1cccnc1Oc1cccc(C(F)(F)F)c1 | 0.931 | 1.02 | 1.03 | 0.965 | 1.01 (inactive) | 0.987 (inactive) | 0.983 (inactive) | 1.01 (inactive) | 0.995 (inactive) | 1.03 (inactive) | 0.993 (inactive) | 0.987 (inactive)
14 | CC(C)OC(=O)C(C(=O)OC(C)C)=C1SCCS1 | 1.07 | 0.971 | 1.02 | 1.08 | 0.989 (inactive) | 0.999 (inactive) | 1 (inactive) | 1.02 (inactive) | 1 (inactive) | 0.976 (inactive) | 1 (inactive) | 0.956 (inactive)
15 | CSc1nnc(C(C)(C)C)c(=O)n1N | 0.994 | 1.01 | 1 | 0.945 | 0.976 (inactive) | 0.982 (inactive) | 1.07 (inactive) | 0.945 (inactive) | 0.978 (inactive) | 0.959 (inactive) | 1.04 (inactive) | 1.13 (inactive)
16 | CC(Cc1ccccc1)NCCC(c1ccccc1)c1ccccc1 (stereo unspecified) [Prenylamine lactate] | 1.01 | 0.997 | 1 | 1.45 | 0.979 (inactive) | 0.96 (inactive) | 0.913 (inactive) | 1.37 (inactive) | 0.961 (inactive) | 0.657 (active) | 0.987 (inactive) | 0.983 (inactive)
17 | O=C(CCCN1CCC(n2c(=O)[nH]c3ccccc32)CC1)c1ccc(F)cc1 [Benperidol] | 1.07 | 0.943 | 0.941 | 0.827 | 1 (inactive) | 1.01 (inactive) | 1.03 (inactive) | 0.998 (inactive) | 1.02 (inactive) | 1.02 (inactive) | 1.02 (inactive) | 1.05 (inactive)
18 | CC(C)(C)C(O)(CCc1ccc(Cl)cc1)Cn1cncn1 (stereo unspecified) | 0.978 | 1.03 | 1.01 | 1.02 | 0.981 (inactive) | 1.24 (inactive) | 1.07 (inactive) | 0.998 (inactive) | 1.03 (inactive) | 1.01 (inactive) | 1.03 (inactive) | 1.15 (inactive)
19 | C[C@]12CC[C@H](O)CC1=CC[C@@H]1[C@@H]2CC[C@]2(C)C(=O)CC[C@@H]12 [Prasterone] | 1.17 | 1.01 | 1.04 | 1.07 | 0.984 (inactive) | 0.972 (inactive) | 0.985 (inactive) | 1 (inactive) | 0.999 (inactive) | 1.05 (inactive) | 0.991 (inactive) | 1 (inactive)
20 | CNCC(O)c1ccc(O)cc1 (stereo unspecified) [Synephrine] | 1.04 | 1.09 | 1.01 | 0.887 | 1.02 (inactive) | 0.997 (inactive) | 1.05 (inactive) | 1.11 (inactive) | 0.982 (inactive) | 0.997 (inactive) | 0.989 (inactive) | 1.09 (inactive)
21 | CCCCN(CCCC)SN(C)C(=O)Oc1cccc2c1OC(C)(C)C2 | 1.06 | 1.03 | 1.01 | 0.993 | 1.01 (inactive) | 0.965 (inactive) | 1.01 (inactive) | 1.05 (inactive) | 1.02 (inactive) | 1.03 (inactive) | 0.998 (inactive) | 0.987 (inactive)
22 | C[C@H](N)[C@H](O)c1ccc(O)c(O)c1 [Levonordefrin] | 1.11 | 0.971 | 1 | 0.976 | 0.953 (inactive) | 1.04 (inactive) | 1.07 (inactive) | 0.904 (inactive) | 0.981 (inactive) | 0.962 (inactive) | 1.01 (inactive) | 1.14 (inactive)
23 | Cc1cccc(C)c1NC(=O)CN1CCCC1=O [Nefiracetam] | 1.01 | 0.985 | 1.02 | 1.06 | 0.973 (inactive) | 1.04 (inactive) | 1.01 (inactive) | 0.988 (inactive) | 1.01 (inactive) | 1.01 (inactive) | 1 (inactive) | 1.01 (inactive)
24 | Nc1nc(N)nc(NC2CC2)n1 [Cyromazine] | 1.07 | 1.02 | 1.01 | 1.03 | 0.979 (inactive) | 1.02 (inactive) | 0.995 (inactive) | 1.02 (inactive) | 1.03 (inactive) | 0.979 (inactive) | 1 (inactive) | 1 (inactive)
25 | CC(C)c1cccc(C(C)C)c1O [Propofol] | 1.24 | 1.01 | 1 | 1.03 | 1.05 (inactive) | 0.931 (inactive) | 0.964 (inactive) | 0.865 (inactive) | 1.01 (inactive) | 1.34 (active) | 0.989 (inactive) | 0.908 (inactive)
26 | CCNC(=O)NC(=O)/C(C#N)=N/OC | 1.09 | 1.08 | 1 | 1.05 | 0.937 (inactive) | 0.956 (inactive) | 1 (inactive) | 1.05 (inactive) | 1.02 (inactive) | 1.06 (inactive) | 1.02 (inactive) | 1.02 (inactive)
27 | COc1ccc(C(=O)N2CCCC2=O)cc1 [Aniracetam] | 0.932 | 0.978 | 1.04 | 0.771 | 0.853 (inactive) | 1.09 (inactive) | 1.03 (inactive) | 0.929 (inactive) | 0.976 (inactive) | 1.02 (inactive) | 1.01 (inactive) | 1.03 (inactive)
28 | O=C1C=CC(=O)C=C1 [1,4-Benzoquinone] | 0.883 | 0.868 | 0.844 | 0.66 | 0.996 (inactive) | 1.02 (inactive) | 1.18 (inactive) | 0.967 (inactive) | 1 (inactive) | 0.943 (inactive) | 1.11 (inactive) | 1.66 (active)
